According to PubChem BioAssay AID995 (National Center for Advancing Translational Sciences (NCATS), 2007):
Among all 72,000 compounds or so, about 710 (0.99%) were called active. Roughly 7% stayed inconclusive and do not appear here. Shown is part of a subset that was picked to be rich in actives. Values without a mark were called inactive. Calls come from the whole dose curve; as a rule, active = well fitted inhibition curve with a large enough effect; inconclusive = small, poorly fitted or top-dose-only effect; inactive = no such curve, though single readings can be large or run the other way.

Assay: qHTS Assay for Inhibitors of the ERK Signaling Pathway using a Homogeneous Screening Assay; note: nearly all actives have a fitted effect of over 55% in size
Conditions: HEK293-V1b, vasopressin-stimulated pERK AlphaScreen; series mostly up to 57.5 µM; activity, negative = inhibition: at the top concentration
Text: qHTS Assay for Inhibitors of the ERK Signaling Pathway using a Homogeneous Screening Assay; note: nearly all actives have a fitted effect of over 55% in size
NIH Chemical Genomics Center [NCGC]
NIH Molecular Libraries Screening Centers Network [MLSCN]
Assay Submitter (PI): Dr. Wei Zheng, NCGC/NIH
The Ras/extracellular-signal-regulated kinase (ERK) mitogen activated protein (MAP) kinase signaling pathway (ERK1/2 cascade) plays is a key role in transmitting signals from the cell surface to the nucleus (Nishida and Gotoh 1993; Chang and Karin, 2001). The cascade is initiated by the small G-protein Ras, which recruits Raf […], where activation occurs. Alternatively, this pathway can be activated by elevating intracellular cAMP.
Activation of the ERK pathway is essential in increased cell division and cell survival. Sustained and constitutive activation of the ERK pathway, however, has been linked to uncontrolled cell proliferation, increased cell survival, and tumor progression. Thus, the ERK has been as an attractive target for cancer chemotherapy in the past few years (Sebolt-Leopold and Herrera, 2004). Given its physiological and pathological importance, assessment of ERK phosphorylation has been broadly performed in both basic research and drug discovery. Most assays for the measurement of ERK phosphorylation use the antibody-based detection methods, such as western blot and ELISA. These assays require multiple reagent additions with cell wash steps and are not suitable for high throughout screening.
The current cell-based ERK phosphorylation assay was performed using AlphaScreen platform. AlphaScreen is a two bead-based proximity-dependent chemical energy transfer luminescent assay platform. The assay reagents (ERK SureFire(TM) kit) were supplied from TGR BioSciences (Australia). In the presence of specific antibodies, phosphorylated ERK will bring "donor" and "acceptor" beads to a proximity range (<200 nm), and subsequently lead a chemical luminescent reaction upon exciting donor beads with 680 nm laser. To exclude the assay-related false positives, we used a biotinylated rabbit IgG to perform counter-screen. The biotinylated antibody mimics the phosphorylated ERK1/2 for bringing streptavidin coated beads and protein-A coated beads to a proximity range for the AlphaScreen detection.
NCGC Assay Protocol Summary:
HEK293 cells stably expressing type-1 vasopressin receptor (V1b) were maintained in DMEM medium (Invitrogen, Carlsbad, CA) at 37C under a humidified atmosphere containing 5% CO2 and 95% air. The medium contained 10% FBS, 2 mM L-glutamine, non-essential amino acid, pyruvate and 50 U/ml penicillin and 50 ug/ml streptomycin (Invitrogen). The aliquots of frozen cells were stored at -135C and used for the compound screening. All compounds were screened as titrations from 0.6 nM to 46 uM final concentration. Vasopressin was used to stimulate the ERK phosphorylation pathway. The ERK phosphorylation in cells was determined using an AlphaScreen assay kit provided by PerkinElmer. Data were normalized to the controls for basal activity (DMSO only) and 100% activation (25 nM vasopressin). AC50 values were determined from concentration-response data modeled with the standard Hill equation.
(1) Seed 4 ul/well of resuspended frozen HEK293 cells containing 2000 cells in white 1536-well plates for overnight with 1% FBS at 37C under a humidified atmosphere containing 5% CO2 and 95% air.
(2) Add 23 nL compounds in DMSO solution. The final titration was 0.6 nM to 46 uM.
(3) Incubate at 37C for 30 min.
(4) Dispense 0.5uL vasopressin (25 nM in final)
(5) Incubate at 37C for 5 min.
(6) Dispense 0.5uL of 1:2 diluted 5x lysis buffer.
(7) Incubate at 37C for 10 min.
(8) Dispense 1.5uL of mixture of activation buffer and reaction buffer with AlphaScreen beads (streptavidin donor beads and protein-A acceptor beads, 10 ng/well for each).
(9) Incubate at room temperature for 5 hr.
(10) Detect the assay plate in an EnVision plate reader (PerkinElmer) using the AlphaScreen detection mode.
[…]
% is set by controls: 0 for no effect and ±100 for the full control effect; potency is the fitted concentration of half-maximal effect.

Row | Structure (SMILES) | Potency | activity, negative = inhibition
1 | O=[N+]([O-])c1ccc(Cl)c(Cl)c1 | – | 21.3%
2 | N#Cc1c(Cl)c(Cl)c(Cl)c(C#N)c1Cl | 2 µM (active) | –
3 | CNC(C)[C@@H](O)c1ccccc1 (stereo not given in full) | – | 4.53%
4 | BrC1C(Br)C(Br)C(Br)C(Br)C1Br (stereo not given) | – | 41.9%
5 | CNCC[C@H](Oc1ccc(C(F)(F)F)cc1)c1ccccc1 | inactive | –
6 | CN1[C@@H]2CC[C@H]1CC(NC(=O)c1nn(C)c3ccccc13)C2 (stereo not given in full) | – | 28.8%
7 | C[C@H](CCC(=O)O)[C@H]1CC[C@@H]2[C@H]3CC[C@H]4C[C@H](O)CC[C@@]4(C)[C@@H]3CC[C@@]21C | – | -8.67% [at 11.5 µM]
8 | CC(C)C(N)C(=O)OCCOCn1cnc2c(=O)[nH]c(N)nc21 (stereo not given) | – | 22.7%
9 | C[N+]1(C)C2CC(OC(=O)C(CO)c3ccccc3)CC1[C@@H]1O[C@H]21 (stereo not given in full) | inactive | –
10 | COC1CC(OC2CC[C@@]3(C=O)C4CC[C@]5(C)C(C6=CC(=O)OC6)CC[C@@]5(O)C4CC[C@]3(O)C2)OC(C)C1O (stereo not given in full) | – | 3.45%
11 | CSC1=NP(=S)(SC)N(C)c2nc3n(c21)CCC3 (stereo not given) | 15.8 µM (active) | –
12 | CC(C)(Cc1c[nH]c2ccc(Cl)cc12)NCCOc1ccccc1OCC1CC1 | 39.8 µM (active) | –
13 | Clc1cccc(Cl)c1Cl | – | -11.6%
14 | CN1[C@@H]2CC[C@H]1CC(OC(=O)c1cc(Cl)cc(Cl)c1)C2 (stereo not given in full) | – | 11.3%
15 | C[C@]12CC[C@H](O)CC1=CC[C@@H]1[C@H]2CC[C@]2(C)C(=O)CC[C@H]12 | – | 14.5%
